Screens as filed in PubChem.
Most compounds without a hit are left out; they make up all but 3.2% or so of the library.
TWEAK-Fn14 inh: inhibitors of TWEAK-Fn14 interaction signaling. TWEAK-stimulated Fn14 reporter cells, luciferase luminescence, 8 h. actives 2% (n = 360,000). AID 1159606. inhibition, % at 10 µM; in the data active = inhibition above about 50%
LGR2 antag: blocks bursicon-induced cAMP signaling via Drosophila LGR2; HEK293 LGR2, CRE-luciferase, bursicon-stimulated, 4 h; actives 0.35% (n = 380,000); AID 720647; inhibition, % at 9.99 µM;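 active = drop in luminescence signal, shown as inhibition above about 50% in the replicate tests, limit read from the data, passing the limit was not always enough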;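 also: agonist challenge used bursicon conditioned medium at about half maximal strength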
PAX8 inh HTS: PAX8 transcriptional activity inhibition; actives 1.2% (n = 360,000); RMG-I TPO-luciferase reporter, SteadyGlo, 24 h; AID 652154; inhibition, % at 12.6 µM;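 active = mean replicate inhibition at least 60% with every replicate also reaching 60%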;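 also: luciferase light reporting Pax8 driven TPO promoter activity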
EBV LMP1 NFkB: Epstein-Barr LMP1 NF-kappaB reporter inhibition; LMP1-induced NF-kappaB luciferase reporter cells, luminescence; actives 0.69% (n = 350,000); inhibition, % at 12.5 µM; in the data active = inhibition above about 41%
EWS-Fli block: inhibitors of EWS/Fli oncoprotein transcriptional activity | A673 NR0B1-luciferase reporter, viability-normalised | inhibition, % at 12.6 µM | actives 0.67% (n = 350,000) | AID 651661;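 active = mean inhibition of at least 50% after viability correction, with every replicate also passing that limit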;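 also: firefly luciferase signal divided by Alamar Blue viability fluorescence both relative to DMSO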
TROY signal inh: inhibitors of TROY-dependent NF-kB signaling | Q293 LMP1-TROYcd NF-kB luciferase reporter, 4 h | inhibition, % at 10 µM | actives 0.98% (n = 360,000);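 active = compounds whose plate-normalised and pattern-corrected inhibition of the luciferase reporter signal at the single screening dose is 50% or more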
Numbers stand for hits; - = inactive; . = no result given.

SMILES | TWEAK-Fn14 inh | LGR2 antag | PAX8 inh HTS | EBV LMP1 NFkB | EWS-Fli block | TROY signal inh
O=C(COC(=O)c1ccccc1)NC1CCCC1 | - | - | - | - | - | -
Cc1ccccc1Cn1cnc2c(cnn2C(C)(C)C)c1=O | - | - | . | - | . | -
O=C(CCN1CCCCC1)NCC[C@@H]1CC[C@@H](NC(=O)Nc2ccc(Cl)cc2)[C@H](CO)O1 | . | - | - | . | - | .
CO[C@H]1CN(C)C(=O)c2ccc(NS(C)(=O)=O)cc2OC[C@H](C)N(CC2CC2)C[C@@H]1C | . | - | - | . | - | .
O=C(NCc1ccccc1)[C@@H]1[C@@H](CO)[C@@H]2Cn3c(cccc3=O)[C@@H]2N1Cc1ccccc1F | . | - | . | . | - | .
O=C(NCc1ccccc1)C1=C[C@H](c2csc3ccccc23)C[C@H](OCc2ccc(CO)cc2)O1 | - | - | - | - | - | -
NC(=O)c1c(NC(=O)c2ccc([N+](=O)[O-])o2)sc2c1CCCC2 | - | - | - | - | - | -
CC1CCN(C(=O)c2ccc(S(=O)(=O)Cc3cccc(F)c3)c([N+](=O)[O-])c2)CC1 | 65.7 | - | . | - | . | -
COc1cccc2oc3ccc(C#Cc4ccccn4)cc3c(=O)c12 | - | 82.8 | - | - | - | -
C[C@@H]1CN([C@H](C)CO)S(=O)(=O)c2ccc(-c3cccc(C#N)c3)cc2O[C@@H]1CN(C)C(=O)c1ccc(F)cc1 | . | - | . | . | - | .
Nc1ccc(-c2nc3ccc(N)cc3[nH]2)cc1 | - | - | - | - | - | -
O=C(NCC[C@H]1CC[C@H](NS(=O)(=O)c2ccccc2F)[C@H](CO)O1)c1ccc(F)cc1 | . | - | - | . | - | .
COCCNC(=O)C[C@@H]1CC[C@H](NC(=O)NC2CCCCC2)[C@@H](CO)O1 | . | - | . | . | . | .
COc1ccc(-c2ccc3c(c2)[C@@H]2[C@@H](CCN2C(=O)C2CCOCC2)[C@@H](CO)N3C)cc1 | . | - | - | . | - | .
C[C@H]1CCCCO[C@@H](CN(C)Cc2ccc(C(F)(F)F)cc2)[C@@H](C)CN([C@@H](C)CO)C(=O)c2cc(NC(=O)Cc3ccccc3)ccc2O1 | . | - | 82.2 | . | - | .
CCOc1cc(CNc2ccc3c(c2)OCCO3)cc(Br)c1OCC(N)=O | 88 | . | . | - | . | 64
COc1ccc(S(=O)(=O)/N=C2/NC(=O)/C(=C\c3ccco3)S2)cc1 | - | - | - | - | . | -
COc1ccc(NC(=O)C2=Cc3ccccc3OC2)cc1 | 51.5 | - | - | - | - | -
CC1=C(C(=O)Nc2cccc(F)c2)C(c2ccsc2)C2=C(CC(C)(C)CC2=O)N1 (stereo not given) | - | - | - | - | 54.1 | -
COc1cccc(-c2ccc([C@@H]3[C@@H](CO)N4C(=O)CN(C(=O)C5CC5)C[C@@H]34)cc2)c1 | . | - | - | . | - | .
O=C(C[n+]1cc(-c2ccc(Cl)c(Cl)c2)n2c1CCC2)N1c2ccccc2Sc2ccccc21 | - | - | - | - | . | -
COc1cccc(S(=O)(=O)Nc2ccc3c(c2)C(=O)N(C)C[C@@H](OC)[C@@H](C)CN(C(=O)Cc2cccnc2)[C@H](C)CO3)c1 | . | - | - | . | - | .
COc1ccc(S(=O)(=O)Nc2ccc3c(c2)CC(=O)N([C@@H](C)CO)C[C@@H](C)[C@@H](CN(C)C(=O)Nc2ccc4c(c2)OCO4)O3)cc1 | . | - | - | . | - | .
COc1ccc(N=C2C(=Nc3ccc(OC)cc3)N(c3ccccc3)C(=S)N2C(=O)c2ccc(Cl)cc2)cc1 | 66 | . | - | - | . | -
O=C(CNS(=O)(=O)c1c(Cl)cccc1Cl)OCC(=O)c1ccc[nH]1 | - | - | 75 | - | - | -
SMILES | TWEAK-Fn14 inh | LGR2 antag | PAX8 inh HTS | EBV LMP1 NFkB | EWS-Fli block | TROY signal inh
CNC(=O)C[C@H]1C(=O)N(c2ccc(OC)cc2)C[C@@H]1C | - | - | - | - | - | -
C[C@@]12C(=O)Nc3cc(F)ccc3C(=O)N1[C@H]1c3cc(Br)ccc3OC[C@@H]1[C@@H]2c1ccccc1 | - | - | - | - | - | -
Cc1cccc(C)c1NC(=O)c1nc(S(=O)(=O)Cc2ccccc2)ncc1Cl | 74 | - | - | 44 | 73 | 53
Cc1ccc2c(c1)[C@H]1[C@H](CO2)[C@H](c2ccccc2)[C@]2(C)C(=O)Nc3cc(F)ccc3C(=O)N12 | - | - | - | - | 61.1 | -
CN1CCc2c(sc(/N=C/c3cc(Cl)ccc3O)c2C#N)C1 | 65 | - | - | - | - | 74
O=c1[nH]c(C2CCN(S(=O)(=O)c3ccc4c(c3)OCCO4)CC2)nc2c1nnn2Cc1c(F)cccc1Cl | 55 | - | - | - | - | -
CC(C)c1ccc(OCCCN2CCC(C(O)(c3ccccc3)c3ccccc3)CC2)cc1 | . | 103 | - | . | - | .
COc1ccccc1NC(=O)N[C@H]1CC[C@@H](CC(=O)N2CCC(Cc3ccccc3)CC2)O[C@@H]1CO | . | - | - | . | - | .
C[C@@H]1CCCCO[C@@H](CN(C)Cc2ccc(Cl)c(Cl)c2)[C@H](C)CN([C@@H](C)CO)C(=O)c2cc(NS(=O)(=O)c3ccccc3)ccc2O1 | . | - | 95 | . | - | .
O=C(NCc1nc2ccccc2[nH]1)C1=C[C@H](c2ccc(Br)cc2)C[C@H](OCCCCO)O1 | . | . | - | . | - | .
COc1ccc(S(=O)(=O)Nc2ccc3c(c2)C(=O)N([C@H](C)CO)C[C@H](C)[C@@H](CN(C)Cc2ccc(Cl)c(Cl)c2)OCCCC[C@H](C)O3)cc1 | . | - | - | . | - | .
C[C@@H]1CN([C@H](C)CO)C(=O)Cc2cc(NC(=O)CCN3CCOCC3)ccc2O[C@H]1CN(C)S(=O)(=O)c1ccc(F)cc1 | . | - | - | . | - | .
CCOc1ccc(/C=C/[N+](=O)[O-])c2ccccc12 | - | . | . | 75 | . | -
Cc1noc(C)c1S(=O)(=O)Nc1cccc2c1O[C@H](CN(C)C(=O)Nc1ccccc1)[C@H](C)CN([C@H](C)CO)C2=O | . | - | - | . | - | .
CCCCn1c(=O)[nH]c(=O)c2c1nc(Cn1ncc(Cl)c(Cl)c1=O)n2CCC | 94 | - | 97 | - | - | 71
CCN(Cc1ccc2c(c1)OCCO2)C(=O)CSc1nc(C)nc2sc(C)c(C)c12 | - | - | - | - | - | 58
COc1ccc(S(=O)(=O)N(C)C[C@@H]2Oc3c(NC(=O)c4cnccn4)cccc3C(=O)N([C@H](C)CO)C[C@@H]2C)cc1 | . | - | . | . | - | .
COc1ccc(CCNC(=O)[C@H](C)N2C(=O)N3CCc4c([nH]c5ccccc45)[C@@]3(C)C2=O)cc1OC | - | - | . | - | - | -
CN1CCN(C(=O)C[C@H]2CC[C@H]3[C@@H](COC[C@@H](O)CN3C(=O)C3CCOCC3)O2)CC1 | . | - | - | . | - | .
CC(C)CC#Cc1cnc2c(c1)C(=O)N([C@@H](C)CO)C[C@@H](C)[C@@H](CN(C)Cc1ccc3c(c1)OCO3)O2 | . | - | . | . | - | .
Cc1ccc(S(=O)(=O)N(C)C[C@H]2Oc3c(cccc3N(C)C)C(=O)N([C@H](C)CO)C[C@@H]2C)cc1 | . | - | - | . | - | .
Cc1ccc(C(=O)Nc2cccc(C(F)(F)F)c2)cc1NC(=O)c1csc(-c2ccncc2)n1 | - | . | . | - | . | -
COc1cc(C2c3cc4c(cc3OC(NCCc3ccccc3)C2C)OCO4)cc(OC)c1OC (stereo not given) | - | - | - | - | 54.2 | -
COc1cc(C(=O)Nc2cc(-c3cn4cccnc4n3)ccc2C)cc(OC)c1OC | 91.8 | - | - | - | - | -
COc1ccc(C)cc1S(=O)(=O)N1CCN(C(=O)c2ncoc2-c2ccc(C)cc2)CC1 | 84.9 | - | - | - | - | -
COC(=O)c1[nH]c2ccccc2c1NC(=O)CN1CCN(c2cccc(Cl)c2)CC1 | 59 | - | . | - | . | -
